# Shiga toxin inh = A qHTS for Small Molecule Inhibitors of Shiga Toxin. inhibition, % at 38.7 µM. Vero cells, Shiga toxin protein synthesis inhibition reporter. actives 9.2% (n = 290,000); in the data active = inhibition mostly above about 28%, no sharp cut-off; inactive = mostly below about 43%; note: 0% is about no effect
# Cycloheximide cs = Cycloheximide Counterscreen for Small Molecule Inhibitors of Shiga Toxin; cell reporter, cycloheximide protein synthesis inhibition counterscreen; max response, %; actives 12% (n = 300,000); AID 2314, 2010; in the data active = max response mostly above about 13%, no sharp cut-off; inactive = mostly below about 14%; note: read at 38.3 µM for the half of the compounds with a filed dose; 0% is about no effect
# NS1 inh = qHTS Assay for Inhibitors of Influenza NS1 Protein Function. Potency, µM (doses to about 46.1 µM), inactives show top-dose activity, positive = more growth. actives 0.4% (n = 270,000). AID 2326, 2010; calls by dose curve; note: potency is the fitted concentration of half-maximal effect; actives are rising curves; nearly all actives have a fitted effect of over 50% in size
#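 In this qHTS, NS1 from influenza A is expressed in budding yeast, where it slows growth. Cells are switched from glucose to 2% galactose medium (pH 6.0, -URA), treated with compound, and growth recovery is read at OD600.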
# Pf growth 48h = Primary qHTS for delayed death inhibitors of the malarial parasite plastid, 48 hour incubation; P. falciparum luciferase growth in erythrocytes, 48 h; actives 5.9% (n = 310,000); Potency, µM (top dose mostly 28.7 µM), inactives show at the top dose activity change, negative = inhibition, usual class: inhibitors; note: potency is the fitted concentration of half-maximal effect; % is set by controls: 0 for no effect and ±100 for the full control effect
#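 Erythrocytes infected with P. falciparum carrying an integrated firefly luciferase reporter (2% hematocrit, 0.1% parasitemia final) were exposed to compounds in RPMI 1640 with 0.5% Albumax at 37 C, 5% CO2. Growth inhibition was scored as reduced luminescence.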
# SARS PLP yeast = qHTS of Yeast-based Assay for SARS-CoV PLP; actives 0.19% (n = 330,000); Potency, µM (highest dose often 32.9 µM), for inactives: top-dose activity, positive = growth rescue, most hits filed as activators; S. cerevisiae expressing SARS-CoV PLpro, growth rescue; calls by dose curve; note: potency is the fitted concentration of half-maximal effect; 0% is about no effect; nearly all actives have a fitted effect of over 55% in size
# Pf growth 96h = Primary qHTS for delayed death inhibitors of the malarial parasite plastid, 96 hour incubation | AID 504834, 2011 | actives 6.9% (n = 320,000) | Potency, µM (top dose mostly 28.7 µM), inactives show top-dose activity change, negative = inhibition, usual class: inhibitors | P. falciparum luciferase reporter growth, 96 h; note: potency is the fitted concentration of half-maximal effect; % is set by controls: 0 for no effect and ±100 for the full control effect
#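 Delayed-death screen, second-generation endpoint: infected erythrocytes, 2% hematocrit, 0.05% parasitemia final; 96 hours at 37 C, 5% CO2; luciferase detection reagent; luminescence decrease equals reduced growth.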
# * hit, by the source's call; u = inconclusive; x = not tested or not shown; [ ] = remark or other dose. Shown are actives, neighbours in structure and some others; about 21% of the full set was active somewhere. Unless noted, calls come from the whole dose curve; as a rule, active = well fitted inhibition curve with a large enough effect; inconclusive = small, poorly fitted or top-dose-only effect, or another doubt; inactive = no such curve, though single readings can be large or run the other way.
SMILES,Shiga toxin inh,Cycloheximide cs,NS1 inh,Pf growth 48h,SARS PLP yeast,Pf growth 96h
CCOC(=O)N1CCN(C(=O)C2CC(c3ccccc3OC)=NO2)CC1 (centres undefined),-6.1,9.3,-8.5%,x,7.6%,-6.8%
CN(C(=O)COc1ccccc1C(=O)NCCc1ccccc1)c1ccccc1,70.5*,30.4*,-8.4%,22.3%,-2.3%,126.1%
Cc1ccc(SCCNC(=O)c2ccc(C)c(S(=O)(=O)Nc3cccc(C)c3)c2)cc1,-12.9,-3.5,-0.1%,u,-3.3%,u
CC(C)CNC(=O)c1ccccc1SCC(=O)NC12CC3CC(CC(C3)C1)C2,-6.3,0.2,-33.6%,u,-41.9%,u
CC1=CN2C(=N)/C(=C/c3ccc([N+](=O)[O-])o3)C(=O)N=C2S1,18.3,13.1,-23.0%,13.9%,-95.5%,-26.8%
Cc1cccn2c(/C=N/OCc3ccc(F)cc3)c(-c3ccc(Cl)cc3)nc12,-4.4,-1.6,-5.6%,u,6.1%,11.7µM*
NC(=S)N/N=C/c1ccc(C23CC4CC(CC(C4)C2)C3)cc1,79.1*,22.5*,0.3%,2.62µM*,u,u
CCC1CCC/C1=N\NC(=O)c1cc(C)[nH]n1 (centres undefined),26.3,13.4,-59.0%,x,-2.5%,45.0%
CN(C)c1ccc(-n2cccc2)cc1,20.2,16.5*,0.2%,5.1%,0.5%,-7.1%
N#Cc1cc2c(nc1SC1CCCCC1O)CCCC2 (centres undefined),-21.1,-1.2,-46.6%,-2.4%,-1.3%,u
O=C(CCN1C(=O)/C(=C/c2ccccc2Cl)SC1=S)NC1C=CS(=O)(=O)C1 (centres undefined),-9.3,8.4,4.8%,-2.1%,-4.9%,u
Cn1c(SCc2nc3ccccc3[nH]2)nnc1-c1ccccn1,4.5,11.5,-0.9%,0.0%,x,-4.9%
CN(C)c1ccc(CN(C(=O)c2cccs2)C2CCS(=O)(=O)C2)cc1 (centres undefined),-7.2,-2.7,-2.9%,4.8%,-4.5%,18.2%
CCCCc1nc2cc(C(=O)N3CCCCC3CCNC(C)=O)ccc2o1 (centres undefined),3.5,2.4,1.2%,0.0%,23.9%,-7.4%
Cc1nccn1-c1ccc(C=O)cc1,-13.8,-2.2,3.8%,24.0%,0.4%,21.0%
Cc1ccc(NS(=O)(=O)c2cc(C(=O)NCCSc3ccc(C)cc3)ccc2C)cc1,-10.3,8.6,20.2%,u,-0.7%,11.7µM*
CCC(=O)N1N=C2C3CCN(CC3)C2C1c1ccc(C)cc1 (centres undefined),9.8,-4.4,2.4%,13.7%,12.7%,4.15µM*
O=C(NCC1CCCN1S(=O)(=O)c1cccs1)c1cccc(F)c1 (centres undefined),x,x,x,u,6.1%,u
COc1ccc(S(=O)(=O)N2CCCCCC2)cc1C(=O)NCc1ccccc1Cl,x,x,x,5.86µM*,2.1%,8.28µM*
O=C(NCc1cccc(C(F)(F)F)c1)C1CCCN(c2cnccn2)C1 (centres undefined),-8.4,-3.1,-7.8%,1.0%,-2.8%,23.4%
CN(C)c1ccc(N=Nc2ccccc2C(=O)OCC(=O)N(C)c2ccccc2)cc1,64.3,34.0*,17.7%,13.1µM*,-16.4%,u
O=C(CSc1nccn1Cc1ccccc1)NCc1ccccc1,48.5,6.2,-6.0%,-4.7%,3.8%,x
CC(=O)Nc1ccc(NC(=O)c2ccc(CSc3ccccc3)o2)cc1,12.7,4.5,x,u,0.9%,31.8%
Cc1cc(C(F)(F)F)n2nc(-c3cnn(C)c3C(F)(F)F)c(Cl)c2n1,-20.2,-1.2,-3.0%,3.29µM*,5.1%,u
O=C(NC(=S)NCC1CCCO1)c1ccccc1Br (centres undefined),8.7,15.5,7.1%,9.7%,7.8%,118.3%
COc1cc(C2c3c(oc4ccccc4c3=O)C(=O)N2c2ccc(C)cn2)ccc1O (centres undefined),13.5,8.2,-44.9%,9.2%,15.0%,14.7µM*
